# Sampled rows, rich in hits. Any-hit rate of the full collection: about 3%.
# DAGLB inh: blocks human DAGLB lipase activity; Q8NCG7; HEK293T DAGLB membrane lysate, EnzChek fluorogenic substrate; inhibition, % at 5.17 µM; 340,000 compounds, 0.059% hits; in the data active = inhibition above about 34%
# ATG4B inhibitor: ATG4B (human) cysteine protease inhibition; Q9Y4P1; AID 504462; 340,000 compounds, 0.51% hits; inhibition, % at 8.33 µM; ATG4B cleavage of LC3-PLA2, NBD-HPC fluorescence, 1 h; in the data active = inhibition above about 40%
# PAFAH1B2 FP inh: blocks human PAF acetylhydrolase 1b catalytic subunit 2. P68402. recombinant PAFAH1B2, FP-rhodamine activity probe, fluorescence polarization. inhibition, % at 3.39 µM. 340,000 compounds, 1.2% hits. AID 492953;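 active = inhibition above the mean of all tested compounds plus 3 SD, cut at about 24% in these data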
# PAFAH2 inh: inhibitors of human PAFAH2; inhibition, % at 3.39 µM; 340,000 compounds, 0.99% hits; Q99487; AID 492956; recombinant PAFAH2, FP-rhodamine activity probe, fluorescence polarization;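 active = inhibition above the mean over all tested compounds plus 3 SD, cut at about 30% in these data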;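 also: inhibitors block probe labeling of enzyme so polarization drops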
# pPAFAH FP inh: pPAFAH (human) enzyme inhibition; recombinant pPAFAH, FP-rhodamine probe fluorescence polarization; 330,000 compounds, 1.5% hits; inhibition, % at 3.39 µM;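 active = inhibition above the mean inhibition across the screen plus 3 SD, cut at about 25% in these data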;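 also: inhibitors block binding of the rhodamine activity-based probe so polarization drops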
# Target sequence (Q13093 whole entry, looked up): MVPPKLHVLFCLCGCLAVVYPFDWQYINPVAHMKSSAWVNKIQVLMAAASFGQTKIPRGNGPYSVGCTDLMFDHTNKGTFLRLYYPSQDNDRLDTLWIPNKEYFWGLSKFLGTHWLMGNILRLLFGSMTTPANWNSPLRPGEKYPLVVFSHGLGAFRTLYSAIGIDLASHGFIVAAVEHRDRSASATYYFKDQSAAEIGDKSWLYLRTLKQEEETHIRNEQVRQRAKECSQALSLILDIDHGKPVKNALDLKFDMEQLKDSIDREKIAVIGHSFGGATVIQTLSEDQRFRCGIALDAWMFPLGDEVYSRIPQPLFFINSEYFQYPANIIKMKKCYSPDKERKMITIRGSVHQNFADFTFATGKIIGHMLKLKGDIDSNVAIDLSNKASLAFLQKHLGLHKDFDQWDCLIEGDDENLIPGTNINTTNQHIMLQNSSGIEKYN
# PAFAH1B3 FP inh: PAFAH1B3 (human) inhibition; Q15102; recombinant PAFAH1B3, FP-rhodamine probe, fluorescence polarization; inhibition, % at 3.39 µM; 340,000 compounds, 0.28% hits; AID 492972;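 active = inhibition above the screen-wide average of all tested compounds plus 3 SD, cut at about 25% in these data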
# Numbers stand for hits; – = inactive; · = not tested or not shown.
SMILES,DAGLB inh,ATG4B inhibitor,PAFAH1B2 FP inh,PAFAH2 inh,pPAFAH FP inh,PAFAH1B3 FP inh
O=C(O)/C=C/C(=O)N(Cc1ccc2c(c1)OCO2)C1CC(=O)N(CCc2ccccc2)C1=O (stereo not drawn),–,–,–,–,–,–
Cc1ccc(SCC(=O)N=C2NC(=O)CS2)cc1,–,–,26,–,–,–
CCOc1ccc2c(c1)c(C(C)=O)c(C)n2-c1ccccc1,–,–,–,–,26,–
COCCn1c(=S)[nH]c2cc(C(=O)N3CCc4ccccc43)ccc2c1=O,–,–,–,–,–,–
COc1cc(/C=C2\S/C(=N/S(=O)(=O)Cc3ccccc3)NC2=O)c([N+](=O)[O-])cc1OC,–,–,–,–,–,–
COc1ccc(N(CC(=O)NCc2ccc(F)cc2)C(=O)c2snc(C(N)=O)c2N)cc1OC,–,–,–,–,–,–
NNc1nc(C(F)(F)F)nc2ccccc12,–,–,–,–,–,–
Nc1ccc2c(O)cc(S(=O)(=O)O)cc2c1,–,–,37.2,53.5,·,60.4
O=c1oc2ccccc2cc1-c1nc2c(s1)CCc1ccccc1-2,–,–,–,–,–,–
O=C1NC(=Nc2ccccc2)SC1Cc1cccc(Cl)c1Cl (stereo not drawn),–,–,–,–,29,–
O=C(O)c1ccccc1C(=O)NCCc1ccc(Cl)cc1,–,–,30,–,–,–
CC(Oc1ccc2c(-c3ccccc3)cc(=O)oc2c1)C(=O)N[C@H](Cc1c[nH]c2ccccc12)C(=O)O (stereo partly drawn),–,–,76.4,–,–,–
O=c1cc(-c2ccc(O)cc2)oc2cc(O)cc(O)c12,–,–,–,–,–,–
CC(=O)Oc1ccc(C(=O)Cc2ccc3ccccc3n2)c(O)c1C,–,–,–,–,–,–
COc1ccc(NS(=O)(=O)c2ccc(NC(=O)c3ccccn3)cc2)cc1,–,–,–,–,–,–
O=C(NCc1ccccc1)C12CC3CC(CC(Br)(C3)C1)C2,–,–,34.7,–,–,–
COc1ccc([N+](=O)[O-])cc1NC(=O)c1ccc(CN(c2ccc(C)c(C)c2)S(C)(=O)=O)cc1,–,–,–,–,–,–
COc1ccc(NS(=O)(=O)c2cccc(C(=O)NNC(=O)CNC(=O)c3ccc(C)cc3)c2)cc1,–,–,–,–,34,–
COc1ccc(C(=O)NNC(=O)Cc2nc3nc(C)cc(C)n3n2)cc1,–,–,–,–,–,–
CCOC(=O)N1CCc2c(sc(NC(C)=O)c2C(N)=O)C1,–,–,–,–,–,–
CC[C@]12c3[nH]c4cc(CCC(=O)N(C)C)ccc4c3CCN1C(=O)[C@@H](CC(=O)NCCN1CCOCC1)C[C@@H]2C(=O)N1CCN(C(=O)c2ccco2)CC1,–,·,–,–,–,–
Cc1ccc(-c2nn3c(C)nnc3c3ccccc23)cc1S(=O)(=O)NCCO,–,–,–,–,–,–
CCC(=O)Nc1cccc(C2=NN(c3ccccc3)C(c3ccc(OC)cc3)C2)c1 (stereo not drawn),–,–,–,–,–,–
Cc1ccccc1NS(=O)(=O)c1ccc(OCC(=O)NCc2ccccn2)cc1,–,–,–,–,28.7,–
CCOC(=O)C1CCCN(CC(=O)Nc2nc(-c3ccccc3)cs2)C1 (stereo not drawn),–,–,–,–,–,–
SMILES,DAGLB inh,ATG4B inhibitor,PAFAH1B2 FP inh,PAFAH2 inh,pPAFAH FP inh,PAFAH1B3 FP inh
O=C1C=C(NCCc2cc(Br)c(O)c(Br)c2)C(=O)c2ncccc21,–,–,28.1,37.0,·,68.3
O=C(O)c1ccccc1C(=O)NCCc1c(C(=O)O)[nH]c2ccc(Cl)cc12,–,–,33,–,–,–
CC1(OC(=O)CCc2ccccc2)C(=O)C=C2C=C(c3ccsc3)OC=C2C1=O (stereo not drawn),·,·,·,·,54.6,·
Cc1ccc(NS(=O)(=O)c2ccc3c(c2)CC(=O)N3)c(C)c1,–,–,–,–,33.3,–
O=C(O)C1=CC[C@@H](c2ccc(Cl)cc2)N(S(=O)(=O)c2ccc(Cl)cc2)[C@H]1c1ccc(Br)cc1,–,–,88,–,–,–
Cc1ccc(C(=O)Oc2cc(C)[nH]c(=O)c2[N+](=O)[O-])cc1,–,–,–,–,29,–
COc1cccc(CN(C(=O)COc2ccc(Cl)cc2)C2CCS(=O)(=O)C2)c1 (stereo not drawn),–,–,–,–,–,–
O=C(CCc1ccc(O)cc1)c1c(O)cc(O)cc1O,–,–,31,–,–,–
Cc1sc2ncnc(SCc3ccc(C(=O)O)cc3)c2c1C,–,–,–,–,–,–
COc1ccccc1-c1ccc([C@@H]2C[C@H]3[C@H](CON3C)CN2C(=O)c2ccco2)cc1,–,·,·,·,·,·
CC(=O)NCCC(=O)Nc1ncc(S(=O)(=O)c2ccc([N+](=O)[O-])cc2)s1,–,–,26,–,–,–
O=C(CSc1ccc(F)cc1)Nc1ccccc1N1CCOCC1,–,–,25.6,–,–,–
COc1cccc(CN2CC(C(=O)NCc3ccc(C)o3)CCC2=O)c1 (stereo not drawn),–,–,–,–,·,–
COCCN(C(=O)COC(=O)CNC(=O)c1ccc(C)cc1)c1c(N)n(Cc2ccccc2)c(=O)[nH]c1=O,–,–,–,–,·,–
CN(C)S(=O)(=O)c1cc(NC(=O)COC(=O)Cc2ccc(Cl)cc2Cl)ccc1Cl,–,–,–,–,–,–
c1ccc2c(c1)[nH]c1ccccc12,–,–,24.9,–,–,–
CCC(=O)OC1(C)C(=O)C=C2C=C(CCCCNC(=O)OC(C)(C)C)OC=C2C1=O (stereo not drawn),·,·,·,·,30.1,·
Cc1ccc(S(=O)(=O)N2CCN(C(=O)COC(=O)COc3ccc(Br)cc3)CC2)c(C)c1,–,–,–,–,·,–
COc1ccc(CCC(=O)NC(C)C)cc1,–,–,–,–,–,–
NC(=S)N/N=C/c1cccc(O)c1O,–,–,–,–,32,–
O=C1CSC(c2cccc(O)c2)N1Cc1ccccc1 (stereo not drawn),–,–,–,–,–,–
CC(=O)c1ccc(OCC(=O)N2CCN(S(=O)(=O)c3ccc(C)cc3C)CC2)cc1,–,–,–,–,32,–
C=CCOc1ccccc1CN1CCC(Oc2ccc(C(=O)N3CCCC3)cc2)CC1,–,–,–,–,–,–
Cc1[nH]nc2c1C(c1ccc(OC(=O)c3ccco3)cc1)C(C#N)=C(N)O2 (stereo not drawn),–,54,–,–,–,–
COCC(C)N=C1NN=C(c2cc(C)n(Cc3ccccc3Cl)c2C)CS1 (stereo not drawn),–,–,–,–,26,–
Cc1cc(N2CCN(C)CC2)ccc1NC(=O)c1c2c(nc3ccccc13)CCN(Cc1ccccc1)C2,–,–,–,–,–,–
Cc1nc(-c2cccc(S(=O)(=O)N3CCC(C)CC3)c2)cs1,–,–,30.2,–,–,–

# Assay outcomes from PubChem BioAssay.
